Results taken from ChEMBL document CHEMBL4513216, “Probing the Open Global Health Chemical Diversity Library for Multistage-Active Starting Points for Next-Generation Antimalarials” (ACS Infect Dis, 2020).
Hit rate of the full screen: of about 69,000 compounds, about 8,600 (12%) showed an effect of 50% or more. The full list was thinned out, with strong results kept by preference.

system: Plasmodium berghei; assay: Screen against P. berghei liver stage (PbLuc), transformed with Luciferase, at 10uM; type: functional, HepG2; conditions: tested at 10 uM

Row | SMILES | INHIBITION [%]
1 | Cc1cncc(C2CCN(Cc3ccncc3)CC2)n1 | 23.3545
2 | O=S(=O)(c1cn[nH]c1)N1CCC(O)(CN2CCOCC2)C1 (configuration not stated) | 38.5
3 | Cc1cnn(Cc2cc(F)ccc2F)c1NC(=O)NC1CC1 | 35.6
4 | CCN(C)S(=O)(=O)NCC1(c2ccccc2Br)CC1 | 51
5 | Clc1cnccc1NCc1cccc(COC2CCOCC2)c1 | 79.7
6 | CNC(=O)[C@@H](c1ccccc1OC)N1CCC[C@H]1C(=O)NC1CC1 | 35.4
7 | c1ccc2c(c1)CC(N1CCCN(Cc3cccc4nonc34)CC1)C2 | 49
8 | CNC(=O)c1cnc(C=Cc2cc(OC)c3c(c2)OCCO3)s1 | 41.4
9 | COc1ncnc2c1CCN(Cc1cccc(C)n1)CC2 | 10.7
10 | Cc1noc(C)c1CN1C[C@H](OCC(=O)N(C)C)[C@H]2COC[C@H]21 | 15.3
11 | CC(NC(=O)CCc1cccs1)c1nnc2n1CCCCC2 (configuration not stated) | -29.1
12 | Fc1cc(CNCc2ccc3c(c2)CCO3)ccc1N1CCOCC1 | 55.1
13 | CC(=O)N[C@@H]1CN(C(=O)c2cnc3ccccc3c2)C[C@H]1O | 22
14 | c1ccc(CCc2noc(CN3CCC(N4CCSCC4)CC3)n2)cc1 | 7.97
15 | Cc1nccn1-c1nccnc1C1CCCN(C2CCCC2)C1 (configuration not stated) | 59.45
16 | COc1cc(N2CC[C@@H]3O[C@@H](C(=O)NC(C)C)C[C@@H]32)ncn1 | -4.32
17 | O=C(NCC1(COc2cnccn2)C[C@@H](O)[C@@H](O)C1)C1CC1 (some centres not stated) | 18.2
18 | Cc1ncccc1-c1cc2cccnc2n1CCCNC(=O)C(C)(C)C | 27.6
19 | COC(=O)Cn1c(=O)[nH]c2cn(-c3ccc(Cl)cc3)c(=O)n21 | 0.547
20 | CN(C)CC1CN(Cc2nc(-c3cccnc3)no2)CCO1 (configuration not stated) | -50.5
21 | c1cncc(CC2CN(c3cccnc3)CCO2)c1 (configuration not stated) | -43
22 | Cc1cnc(-c2nc(O)c3c(n2)CN(C(=O)C2CC2)CC3)cn1 | 9.98
23 | Oc1cccc(CNCC2CCCO2)c1 (configuration not stated) | 35.5
24 | N#Cc1nccnc1NC1CCN(c2ccccc2OC(F)F)C1 (configuration not stated) | 36.5
25 | CCOC(=O)c1nc(CC(=O)Nc2ccc3cc[nH]c3c2)no1 | 3.19
26 | CCOCC1CN(C(=O)c2cscn2)Cc2cnn(CC3CC3)c21 (configuration not stated) | 56.7

Row | SMILES | INHIBITION [%]
27 | Cc1[nH]ncc1C(C)NCc1cccnc1 (configuration not stated) | 14.3
28 | COc1ccccc1COCC(O)CN1CCC(c2ccn[nH]2)CC1 (configuration not stated) | 46.2
29 | O=C(c1ccnc(N2CCOC(C(F)(F)F)C2)c1)N1CCCC1 (configuration not stated) | 7.77
30 | CS(=O)(=O)Nc1ccn(Cc2cccc(Cl)c2)n1 | 22.6
31 | CCOCCC(=O)Nc1cccc(Cl)c1COC | 33.7
32 | CCCc1nnc(NC(=O)N2CCCC2c2ccncc2)s1 (configuration not stated) | 59.2
33 | COCCN1C(=O)[C@@H]2CC[C@H]1CN(C(=O)Cc1c(F)cccc1Cl)C2 | -107
34 | c1cnc2[nH]nc(C3CCN(Cc4ccsc4)CC3)c2c1 | 22
35 | Cn1c2c(ccc1=O)CC(NC(=O)c1ccsc1)CC2 (configuration not stated) | 49.4
36 | O=C(O)c1ccn(COc2c(Cl)cccc2Cl)n1 | 0.207
37 | CCc1nc(C2CCCN2C(=O)c2cc3c(s2)CCC3)no1 (configuration not stated) | 7.08
38 | COc1ccccc1C(O)CNC(=O)Nc1ccccn1 (configuration not stated) | 35.9
39 | Cc1nc(CN2CCCC3(CCN(c4cnn(C)c4)C3=O)C2)cs1 (configuration not stated) | 6.55
40 | CCN(C)Cc1cccc(CNC(=O)NCCc2ccccn2)c1 | 51
41 | CCS(=O)(=O)N1CCc2ccc(NC(=O)NC3CCCCC3)cc21 | 8.41
42 | CC(=O)NCc1cc2n(n1)CCN(Cc1cccc(CCN)c1)C2 | -7.53
43 | CCN1CCCCC1C(=O)N1CCC(OC2CCCC2)CC1 (configuration not stated) | 10.2
44 | Cc1cc(C)nc(NC2CC(=O)N(C(C)(C)C)C2)n1 (configuration not stated) | 31.2
45 | CC1(NC(=O)Cc2csc(-c3ccccc3Cl)n2)CCS(=O)(=O)C1 (configuration not stated) | 34.6
46 | CN1CCCC(c2cncc(C(=O)NCc3ccccc3Cl)n2)C1 (configuration not stated) | -54.1
47 | Cc1ccc(Cl)c(CN2CCN(C)C(C(=O)O)C2)c1F (configuration not stated) | -4.52
48 | COc1ccc(Cl)cc1CC(=O)NS(=O)(=O)c1ccc(C(N)=O)cc1 | -18
49 | Cc1cccc(N2CCC(N3CCC4(CN(C)C(=O)O4)C3)CC2)c1C (configuration not stated) | 64.4
50 | Cc1nc(C)n(C2CCCN(C(=O)c3csc(C(C)C)n3)C2)n1 (configuration not stated) | 40.3
51 | Cn1ncc2c(NCCOCc3ccccc3)nc(C3CCCC3)nc21 | 71.2
52 | COc1cccc2cc(CNC(=O)N3CCOC(C)(C)C3)oc12 | 33.8
